From PubChem BioAssay (EPA / NIEHS)
Calls of active or inactive are those of the source. The calls were made as follows: active = hit-call score of the fitted dose curve at least 0.9, where 1 is the maximum; inactive = score below 0.9.

Read-out: Interleukin 2 (IL2), IL2 (gene 3558)
Experiment: BSK_BT_xIL2: BioMAP Diversity Plus: BT Assay for Interleukin 2 (IL2) Biomarker Activity (AID 2284245)
Conditions: primary human B cells with PBMC
Method in brief: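 Co-cultures of primary human B cells and PBMC are treated with chemical and sampled at 24 h. IL-2 secretion is quantified by Luminex xMAP, with DMSO-treated wells as baseline.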

Structure (SMILES)	outcome	AC50
COCCO	inactive	–
CCC(C)OC(=O)N1CCCCC1CCO (stereo unspecified)	inactive	–
N#CSCSc1nc2ccccc2s1	–	5.16 µM (active)

Read-out: Basic fibroblast growth factor (bFGF), FGF2 (gene 2247)
Experiment: BSK_MyoF_bFGF: BioMAP Diversity Plus: MyoF Assay for Basic fibroblast growth factor (bFGF) Biomarker Activity (AID 2284246)
Conditions: primary human lung fibroblasts
Procedure: BSK_MyoF is a cell-based, multiplexed-readout assay that uses lung fibroblasts, a human […] primary cell, with measurements taken at 24 hours after chemical dosing in a microplate: 96-well plate.BSK_MyoF_bFGF is an assay component measured in the BSK_MyoF assay. It measures bFGF antibody related to regulation of gene expression using ELISA technology.Data from the assay component BSK_MyoF_bFGF was analyzed at the endpoint, BSK_MyoF_bFGF, in the positive analysis fitting direction relative to DMSO as the negative control and baseline of activity. Using a type of binding reporter, gain or loss-of-signal activity can be used to understand protein changes. To generalize the intended target to other relatable targets, this assay endpoint is annotated to the 'growth factor' intended target family, where the subfamily is 'basic fibroblast growth factor '.
(§1) The levels of cell surface (or secreted, indicated by the prefix "s") biomarker endpoints were measured by ELISA. Overt cytotoxicity to cells in confluent adherent cultures (all systems other than the BT system) was assessed by measuring total protein levels using sulforhodamine B (SRB) staining in parallel cultures at the time of biomarker measurements, indicated as SRB endpoints. For proliferation assays for adherent cell types, individual cell types are cultured at sub-confluence and relative cell numbers quantified by SRB staining at time points optimized for each system (48 h: 3C and CASM3C systems; 72 h: BT and HDF3CGF systems; 96 h: SAg system). SRB was performed by staining cells with 0.1% SRB after fixation with 10% TCA and reading wells at 560 nm.Viability and proliferation of PBMC (T cells) was quantified by Alamar Blue reduction for the SAg and BT systems. […] Then, Alamar Blue (20 uL/well) (Invitrogen, Cat DAL1100) was added for 6 h, and the plates were read with a fluorescence microplate reader at 546/580 nm (excitation/emission). […] Plates were read after 6 h.

Structure (SMILES)	outcome	AC50
COCCO	inactive	–
CCC(C)OC(=O)N1CCCCC1CCO (stereo unspecified)	inactive	–
N#CSCSc1nc2ccccc2s1	–	10.6 µM (active)

Read-out: Collagen IV, COL4A1 (gene 1282)
Experiment: BSK_MyoF_CollagenIV: BioMAP Diversity Plus: MyoF Assay for Collagen IV Biomarker Activity (AID 2284247)
Conditions: primary human lung fibroblasts
Method in brief: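 Lung fibroblasts (human primary) treated with chemicals were assayed after 24 h for Collagen IV using an ELISA, with DMSO serving as negative control and baseline for a positive-direction fit.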

Structure (SMILES)	outcome	AC50
COCCO	inactive	–
CCC(C)OC(=O)N1CCCCC1CCO (stereo unspecified)	inactive	–
N#CSCSc1nc2ccccc2s1	–	6.4 µM (active)

Read-out: Plasminogen activator inhibitor-1 (PAI1), SERPINE1 (gene 5054)
Experiment: BSK_MyoF_PAI1: BioMAP Diversity Plus: MyoF Assay for Plasminogen activator inhibitor-1 (PAI1) Biomarker Activity (AID 2284256);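 as to outcome: PAI-1 protein level measured by ELISA in fibroblast cultures; PAI-1 read 24 h after compound addition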
Conditions: primary human lung fibroblasts
Method in brief: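 ELISA read-out of PAI-1 from primary human lung fibroblast cultures 24 h after dosing; gain-of-signal fit versus DMSO control.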

Structure (SMILES)	outcome	AC50
COCCO	inactive	–
CCC(C)OC(=O)N1CCCCC1CCO (stereo unspecified)	inactive	–
N#CSCSc1nc2ccccc2s1	–	7.79 µM (active)

Read-out: Interleukin-8 (IL8), CXCL8 (gene 3576)
Experiment: BSK_MyoF_IL8: BioMAP Diversity Plus: MyoF Assay for Interleukin-8 (IL8) Biomarker Activity (AID 2284261)
Conditions: primary human lung fibroblasts
Method in brief: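 ELISA read-out of IL-8 from primary human lung fibroblasts, 24 h post-dose; positive-direction curve fitting relative to DMSO vehicle baseline.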

Structure (SMILES)	outcome	AC50
COCCO	inactive	–
CCC(C)OC(=O)N1CCCCC1CCO (stereo unspecified)	inactive	–
N#CSCSc1nc2ccccc2s1	–	11.2 µM (active)

Read-out: Decorin, DCN (gene 1634)
Experiment: BSK_MyoF_Decorin: BioMAP Diversity Plus: MyoF Assay for Decorin Biomarker Activity (AID 2284265)
Conditions: primary human lung fibroblasts
Method in brief: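 Human lung fibroblasts in the MyoF system were exposed to compound for 24 h, after which decorin was quantified by ELISA. Activity was fitted in the positive direction relative to DMSO negative control.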

Structure (SMILES)	outcome	AC50
COCCO	inactive	–
CCC(C)OC(=O)N1CCCCC1CCO (stereo unspecified)	inactive	–
N#CSCSc1nc2ccccc2s1	–	5.27 µM (active)

Read-out: not listed separately
Experiment: BSK_MyoF_SRB: Viability Assessment in the BioMAP Diversity Plus: MyoF Assay (AID 2284267);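 also: total protein by SRB absorbance in parallel cultures as cytotoxicity measure; cells assessed 24 h after compound addition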
Conditions: primary human lung fibroblasts
Procedure: BSK_MyoF is a cell-based, multiplexed-readout assay that uses lung fibroblasts, […], with measurements taken at 24 hours after chemical dosing in a microplate: 96-well plate.BSK_MyoF_SRB is an assay component measured in the BSK_MyoF assay. It measures 0.1% sulforhodamine related to cell death using Sulforhodamine staining technology.Data from the assay component BSK_MyoF_SRB was analyzed at the endpoint, BSK_MyoF_SRB, in the positive analysis fitting direction relative to DMSO as the negative control and baseline of activity. Using a type of viability reporter, gain or loss-of-signal activity can be used to understand protein changes. To generalize the intended target to other relatable targets, this assay endpoint is annotated to the 'cell morphology' intended target family, where the subfamily is 'cell conformation'.
as §1

Structure (SMILES)	outcome	AC50
COCCO	inactive	–
CCC(C)OC(=O)N1CCCCC1CCO (stereo unspecified)	inactive	–
N#CSCSc1nc2ccccc2s1	–	5.55 µM (active)

Read-out: Matrix Metallopeptidase 1 (MMP1), MMP1 (gene 4312)
Experiment: BSK_MyoF_MMP1: BioMAP Diversity Plus: MyoF Assay for Matrix Metallopeptidase 1 (MMP1) Biomarker Activity (AID 2284268)
Conditions: primary human lung fibroblasts
Method in brief: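 ELISA readout of MMP1 in primary human lung fibroblast cultures, 24 h post-dosing. Gain of signal versus DMSO vehicle control defines activity. Parallel SRB staining (0.1% after 10% TCA fixation, 560 nm) flags overt cytotoxicity.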

Structure (SMILES)	outcome	AC50
COCCO	inactive	–
CCC(C)OC(=O)N1CCCCC1CCO (stereo unspecified)	inactive	–
N#CSCSc1nc2ccccc2s1	–	3.63 µM (active)

Read-out: TIMP metallopeptidase inhibitor 1 (TIMP1), TIMP1 (gene 7076)
Experiment: BSK_MyoF_TIMP1: BioMAP Diversity Plus: MyoF Assay for TIMP metallopeptidase inhibitor 1 (TIMP1) Biomarker Activity (AID 2284269)
Conditions: primary human lung fibroblasts
Method in brief: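 ELISA quantified TIMP-1 levels after 24 h dosing of primary human lung fibroblasts, with DMSO as baseline. Parallel SRB total protein staining (0.1% SRB after TCA fixation, 560 nm) flagged overt cytotoxicity.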

Structure (SMILES)	outcome	AC50
COCCO	inactive	–
CCC(C)OC(=O)N1CCCCC1CCO (stereo unspecified)	inactive	–
N#CSCSc1nc2ccccc2s1	–	11.4 µM (active)

System: not listed separately
Experiment: IUF_NPC2c_oligodendrocyte_migration_120hr: Leibniz Research Institute for Environmental Medicine (IUF) 120-hour Neural Progenitor Cell Migration Assay for Oligodendrocyte Migration (NPC2c) (AID 2284297);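 also: O4-positive oligodendrocyte migration distance divided by radial glia migration distance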
Conditions: not given
Method in brief: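 Human fetal cortex-derived neural progenitor spheres (0.3 mm) were plated on poly-D-lysine/laminin in N2 differentiation medium and exposed to 7 concentrations for 120 h, with half-medium renewal at day 3. Oligodendrocyte migration distance was normalized to radial glia migration, relative to DMSO.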

Structure (SMILES)	outcome	AC50
CSC(=O)c1cccc2nnsc12	inactive	–
S=C([S-])NCCNC(=S)[S-].[Mn+2]	inactive	–
Cc1nn(C)c(Oc2ccccc2)c1C=NOCc1ccc(C(=O)OC(C)(C)C)cc1	–	12.5 µM (active)
S=C(S)NCCNC(=S)S.[Mn+2].[S-]C([S-])=NCCN=C([S-])[S-].[Zn+2]	inactive	–
O=C(O)c1ccccc1	inactive	–
C#CCOC(=O)[C@@H](C)Oc1ccc(Oc2ncc(Cl)cc2F)cc1	inactive	–
CCN(CC)C(=O)c1cccc(C)c1	inactive	–
CCCN(CCC)C(=O)SCC	inactive	–
CC(C)(c1ccc(O)cc1)c1ccc(O)cc1	inactive	–
